The panel holds about 83,000 compounds, 20% with a hit somewhere; the sample as a whole holds those more often.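 For each line, cells grew in 96-well plates with the test compound present at a single concentration for 48 hours.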 A number with no mark means an inactive call. Active and inactive are the calls of the source. The calls were made as follows: active = growth percent below 10; inactive = the rest.

In PubChem BioAssay (NCI) one finds growth data, which are given here for 40 compounds.

This test relates to MDA-MB-468 breast. The test can be described thus: NCI-60 one-dose screen, 48 h (100 = growth as untreated, 0 = no growth, -100 = all killed). Conditions: 10 µM unless noted.
Turning to `COc1ccc(NC(=O)c2cccc(C3CCc4c(cc(OC)c(OC)c4OC)O3)c2)cc1` (stereo not given), the growth was 22%. As for `Clc1ccc(-c2nc(C(Cl)Cl)nc3cc(-c4ccccc4)nn23)cc1`, the growth is -33.8% (active). The value for `CN(C)c1ccc(/C=N\NC(=O)c2ccc3nc(-c4ccc(Cl)cc4)[nH]c3c2)cc1` was 76.1%. The value for `O=C1Nc2c(ccc(Cl)c2Cl)/C1=C/c1ccc(F)cc1` was 51.9%. Turning to `CCN1C(=O)N(CC)C2C1NN=c1s/c(=C3\C(=O)Nc4ccccc43)c(=O)n12` (stereo not given), the growth is -20.9% (active). To `COc1ccc(-c2[nH]ncc2/C=C/c2cc(C(F)(F)F)[nH]c(=O)n2)cc1` belongs 96.1%.

As to `COc1cc2nc(-c3ccc(Cl)cc3)cc(OCCCN3CCC(O)CC3)c2cc1OC`, the growth is 52.9%. On to `N=C(N)c1ccc(-c2ccc(-c3ccc(-c4cccs4)s3)s2)cc1F`, for which the growth is 79.5%.

As for `O=S(=O)(NCCCNc1nccc(-n2cnc3ccccc32)n1)c1ccc(C(F)(F)F)cc1`, the growth is 76.2%. On to `N#Cc1c2c(c(N)[nH]c1=O)C(=O)NC2(O)c1ccccc1` (stereo not given), for which the growth was 104%. As to `COc1cc(/C=C2\CCC/C(=C\c3ccc(OCC4CO4)c(OC)c3)C2=O)ccc1OCC1CO1` (stereo not given), the growth is 20.1%. To `C=C(C)[C@@H]1CC[C@]2(COCCC#N)CC[C@]3(C)[C@H](CC[C@@H]4[C@@](C)(CCCNCCC#N)[C@H](C(=C)C)CC[C@]43C)[C@@H]12` belongs 16.3% [100 µM]; to `COc1ccc(/C=C(\C#N)c2ccc(OC)cc2)cc1`, 7.49% (active); to `Cc1cc2cn3c4ccc(O)cc4nc(N)c3c2cc1C`, -9.7% (active).

As to `CN(C)CC(O)c1ccc2cc(Br)c3ccccc3c2c1` (stereo not given), the growth is -0.132% (active). The value for `Cc1c(O)c(=O)ccn1-c1nc2ccccc2s1` was 103%; that for `CCC/C(=N/NC(N)=O)c1ccco1` was 102%. Turning to `CC1(C)OC(=O)C(=Cc2cccc(Br)c2)C(=O)O1`, the growth was 111%. Consider `CCOC(=O)[C@@H]1CSC(CC)=C(C(=O)O)N1`, for which the growth is 113%. Take `Oc1ccc2c(=S)cc(-c3ccc(Br)cc3)oc2c1O`: the growth is -2.5% (active).

`COc1ccc(C2C=C(c3ccc(Cl)cc3)N=C3SC=C(C)N32)c(Br)c1` (stereo not given): the growth was 8.58% (active).

For `O=C(N/N=C\c1cccc([N+](=O)[O-])c1)N/N=C/c1cccc([N+](=O)[O-])c1`, the growth is 82%. On to `CC(=O)c1c(O)cc2c3c1OC(C)(C)C1CCC(C)(CC31)O2` (stereo not given), for which the growth was 85.9%. The value for `CO/N=C1\CCc2c(sc(NC(=O)c3cccc(C(F)(F)F)c3)c2C(N)=O)C1` was 29.9%. To `O=c1cc(C(F)(F)F)[nH]c(=S)[nH]1` belongs 110%; to `Cc1ccccc1NC(=O)/C=C/c1ccc(OCCOc2ccc3c(C)cc(=O)oc3c2)cc1`, 104%.

For `CC/C=C\C[C@H](F)C/C=C1/C(=O)C=C[C@@H]1C/C=C\CCCC(=O)OC`, the growth was 17.9%.

`COc1ccc(-c2ccc(-c3ccc(C(=N)N)cn3)s2)cc1OC`: the growth is 92.6%. To `COc1ccc(C(=O)/C=C/c2ccc(N3CCCCC3)cc2)cc1OC` belongs 61.8%. To `O=C(NCCCl)Nc1ncccc1OCc1ccccc1` belongs 104%.

For `Nc1c(C(=O)Nc2cccc(Cl)c2Cl)sc2nc3c(cc12)C(=O)CCC3`, the growth is 71.8%. As for `C#C[C@]1(O)CC[C@H]2[C@@H]3CC=C4c5sc(Nc6cccc(Cl)n6)nc5CC[C@]4(C)[C@H]3CC[C@@]21C`, the growth is 23.3%.

Consider `O=C1Nc2ccccc2/C1=N/c1nc(-c2ccc(Cl)cc2)cs1`, for which the growth is 59%. To `CC(CC(CCC(=O)O)(c1ccccc1)c1ccccc1)N(C)C` (stereo not given) belongs 98.4%. As to `O=C1c2ccccc2CCC1(Br)Br`, the growth is -42.2% (active).

Take `Cc1ccc(N2C(=O)c3cccc4c(N)c(S(=O)(=O)O)cc(c34)C2=O)cc1`: the growth was 113%. To `NS(=O)(=O)c1ccc(-n2nc(C(=O)N/N=C\c3ccc(F)cc3)cc2-c2ccc(Cl)cc2)cc1` belongs 112%; to `O=[N+]([O-])c1ccccc1CN1CCCCC1`, 89.3%. To `O=C(Nc1ccncc1)C(=O)c1cn(S(=O)(=O)c2cccc(Cl)c2F)c2ccccc12` belongs 33%; to `Cc1cn(C(=O)/C(Cl)=C(/Cl)C(=O)O)c2ccccc12`, 108%.
